The results in this text go back to PubChem BioAssay AID588342 (National Center for Advancing Translational Sciences (NCATS), 2011).

SMILES strings stand for the structures. Among all 360,000 compounds or so, about 25,000 (6.9%) were called active. Entries that show only a call come without a potency. Not shown: some 9% with an inconclusive outcome. The call rests on the fitted dose curve; in most records, active means well fitted inhibition curve with a large enough effect; inconclusive means small, poorly fitted or top-dose-only effect; inactive means flat fitted curve, though single readings scatter. This excerpt belongs to a sample that is enriched for actives.

Chain of Luciferin 4-monooxygenase (Photinus pyralis) (P08659 whole entry, looked up): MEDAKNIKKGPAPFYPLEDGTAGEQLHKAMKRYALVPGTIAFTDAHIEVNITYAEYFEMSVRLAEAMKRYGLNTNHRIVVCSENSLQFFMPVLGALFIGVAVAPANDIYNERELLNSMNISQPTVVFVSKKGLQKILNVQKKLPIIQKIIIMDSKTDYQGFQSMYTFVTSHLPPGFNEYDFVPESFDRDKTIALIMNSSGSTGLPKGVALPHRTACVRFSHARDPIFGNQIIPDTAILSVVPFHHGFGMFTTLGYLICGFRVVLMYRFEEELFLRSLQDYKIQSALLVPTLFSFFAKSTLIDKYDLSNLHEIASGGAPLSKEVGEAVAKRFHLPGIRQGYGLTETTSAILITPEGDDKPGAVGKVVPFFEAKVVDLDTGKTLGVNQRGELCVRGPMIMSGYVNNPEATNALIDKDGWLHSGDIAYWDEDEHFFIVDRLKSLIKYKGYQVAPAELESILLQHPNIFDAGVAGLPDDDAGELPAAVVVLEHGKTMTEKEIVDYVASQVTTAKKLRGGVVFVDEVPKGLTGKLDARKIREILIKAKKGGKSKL

This experiment has as its target Luciferin 4-monooxygenase (Photinus pyralis) (UniProt P08659). The experiment in a line: qHTS profiling assay for firefly luciferase inhibitor/activator using purifed enzyme and Km concentrations of substrates (counterscreen for miR-21 project). Further: nearly all actives have a fitted effect of over 55% in size. Particulars: purified FLuc, luminescence inhibition; series mostly up to 57.5 µM. The source says:
MLPCN Grant: 1 R21 NS059478-01 (miR-21 grant) Assay Provider: NCGC NCGC Assay Overview: Firefly (Photinus pyralis) luciferase is one of the most commonly used transcriptional reporters for a number of reasons. It is considered one of the more dynamically responsive reporters -that is, responsive to changes in reporter transcription - as it requires no post-translational modifications and is enzymatically active directly after protein synthesis (Wood, 1998). Additionally, the half-life of the luciferase protein is short relative to other reporter-gene products (Wood, 1995). Whereas reporters with long half-lives potentially allow for increased signal due to accumulation of reporter-gene product, once accumulated in the cell, dynamic changes in reporter-gene expression may be difficult to detect(Fan and Wood, 2007; Almond et al., 2004). It has been shown that wild-type P. pyralis luciferase has a half-life of approximately […] hours in mammalian cells (Thompson et al., 1991). Firefly luciferase reporter-gene assays are also generally considered one of the most sensitive assay types (Wood, 1995; Wood, 1998). Although light produced in a bioluminescence reaction is of lower intensity than that produced during fluorescence emission, this is offset by little to no background light inherent to luminescent assays. Thus the luciferase reporter can be expressed at much lower levels than fluorescent proteins while still providing robust signal. # However, it was initially observed, in 1991, by Thompson et al., that compounds that resemble the substrates of firefly luciferase (FLuc) can act as competitive inhibitors of the enzyme, and that these compounds, upon interaction with luciferase in the cell, can actually stabilize the protein and increase its half-life. Accumulated intracellular FLuc protein can be measured as an increase in luminescence signal, upon addition of detection reagents (which contain high concentrations of FLuc substrates) commonly used in high-throughput screening. In cell-based reporter gene assays that use FLuc as the reporter gene to quantitate the potential influence of a given compound against the target biology, this apparent increase in luminescence can mistakenly be interpreted as identification of a compound that is active against the target of interest. This is the case for the miR-21 FLuc reporter gene assay used to identify inhibitors of the miR-21 pathway (PubChem AID 2289) - compounds of interest will inhibit miR-21 biogenesis/expression or activity, and are identified by causing an increase in luminescence, due to increased FLuc translation. However, FLuc inhibitory compounds that stabilize the FLuc protein will give an identical read-out, making it difficult to distinguish compounds that are active against the target from those active against FLuc. Previous profiling work to determine the prevalence of compounds that affect FLuc enzymatic activity (PubChem AID 411) identified that ~3% of the MLSMR library (then at ~72K) inhibited FLuc. […] Since the MLSMR had grown to ~350K compounds, and since it was expected that a significant percentage of compounds found active in the miR-21 FLuc assay would be FLuc inhibitors, the library was screened for activity against FLuc using a biochemical assay of purified FLuc and KM concentrations of FLuc substrates (D-luciferin and ATP).
NCGC Assay Protocol Summary: Reagents: 50mM Tris acetate, pH 7.5; 10mM Mg acetate; 10uM D-luciferin (Sigma #L9504); 10uM ATP; 0.01% Tween-20; 0.05% BSA; 10nM P. pyralis luciferase (Sigma #L9506) Control compounds used were two known firefly luciferase inhibitors (compounds (2) and (5) in Auld et al., 2010), and DMSO. […]
In general terms: qHTS replaces the single test concentration by a dilution series.
For the compound `S=C(NCc1cccnc1)Nc1ccc(Cl)cc1Cl`, the Potency result was “inactive”. With `COc1ccc(C)cc1NC(=O)C(=O)NCCc1sc(-c2cccc(C)c2)nc1C`, the Potency result is “inactive”. As for `O=C(Nc1ccc(Br)cn1)c1ccc([N+](=O)[O-])cc1Cl`, the Potency is 13.5 µM (active). Next, `O=C(NCC(c1ccc(Cl)cc1)N1CCOCC1)c1ccccc1F` (configuration not stated): “inactive”. As for `COc1ccc(S(=O)(=O)N2CCOCC2)cc1NC(=O)Cc1c(F)cccc1Cl`, the Potency result is “inactive”. Next, `O=C(NCc1ccccc1)c1onc(CSc2nc3ccccc3[nH]2)c1C(=O)NCc1ccccc1`: “inactive”. For `CCOc1ccc(NC(=O)c2cn(C3CCCCC3)c(=O)c3c2c2ccccc2n3C)cc1`, the Potency entry is “inactive”. On to `CCn1c2ccccc2c2cc(NC(=O)Nc3ccc([N+](=O)[O-])cc3C)ccc21`, for which the Potency entry was “inactive”.

Turning to `O=S(=O)(NCCCN1CCOCC1)c1ccc(F)c(Cl)c1`, the Potency result is “inactive”. For the compound `CCNC(=O)CCc1nc(-c2ccc(C(C)(C)C)cc2)no1`, the Potency is 4.78 µM (active). Next, `Cc1ccc(NC(=O)CCC(=O)N/N=C/c2ccco2)c(C)c1`: “inactive”; `NC(=O)NC(CC(=O)NNC(=O)c1ccccn1)c1ccc(Cl)cc1` (configuration not stated): “inactive”; `CC(C)c1ccc(NC(=O)Cn2c3ncccc3c(=O)n2-c2ccccc2)cc1`: “inactive”. Next, `CC(=O)N1CCCc2cc(S(=O)(=O)Nc3ccc(Cl)cc3F)ccc21`: “inactive”.

In the case of `CCCNS(=O)(=O)c1ccc(CCC(=O)NCc2cccnc2)cc1`, the Potency result is “inactive”. As for `Fc1ccc2nc(N3CCCCC3)sc2c1`, the Potency was 4.78 µM (active).

Turning to `O=[N+]([O-])c1cc(-c2nc(-c3ccccc3)no2)ccc1NCc1ccco1`, the Potency result was “inactive”. Next, `CCOc1ccc(CCNC(=O)COC(=O)c2ccc(F)c(S(=O)(=O)N3CCOCC3)c2)cc1OCC`: “inactive”; `CCOC(=O)c1nc(Nc2ccc(C(=O)OC)cc2)c2ccccc2n1`: “inactive”.

With `CCCOc1cccc(C(=O)Nc2cccc(NC(=O)c3ccc(C(C)(C)C)cc3)c2)c1`, the Potency is 1.69 µM (active).

Consider `CCOC(=O)C1(CCOC)CCN(Cc2cc3ccccc3s2)CC1`, for which the Potency result is “inactive”. The same measure for `Cc1nc(C)c(-c2csc(NCCc3ccccc3)n2)s1`: 16.9 µM (active). Next, `O=C(COc1ccc(Br)cc1F)NC1CCN(Cc2ccccc2)CC1`: “inactive”; `CCCSc1nc2sc3c(c2c(=O)n1-c1cccc(Br)c1)CC(C)(C)OC3`: “inactive”. Next, `O=C(CSc1nnc(-c2ccccc2F)o1)Nc1cccc(C(F)(F)F)c1`: “inactive”; `C#CC(C)(CC)NC(=O)Cn1nnc(-c2ccc(OCc3c(F)cccc3Cl)cc2)n1` (configuration not stated): “inactive”. Consider `CCOCCCNc1c(CC)c(C)c(C#N)c2nc3ccccc3n12`, for which the Potency entry was “inactive”. `Cc1[nH]c2c(C(=O)N3CCCC(CCC(=O)NCc4ccccc4F)C3)cccc2c1C` (configuration not stated): the Potency result was “inactive”. Next, `COc1ccc(Cn2cccc(NC(=O)Nc3ccc(C#N)cc3)c2=O)cc1`: “inactive”; `O=C(C(=O)N1CCc2ccccc2C1)N1CCc2ccccc2C1`: “inactive”; `Cc1ccccc1NC(=O)c1cc(S(=O)(=O)N2CCOCC2)cs1`: “inactive”. For `N#Cc1ccc(CN2CCN(CC(=O)Nc3ccccc3C(=O)NC3CC3)CC2)cc1`, the Potency entry was “inactive”.

For `COc1cc(NC(=O)c2nn(-c3ccc(C)cc3)c(=O)c3c2c2ccccc2n3C)cc(OC)c1OC`, the Potency entry is “inactive”.

For the compound `O=C(Nc1ccc(S(=O)(=O)N2CCc3ccccc3C2)cc1)c1ccccc1`, the Potency entry was “inactive”.

On to `COc1ccc(NC(=O)CN(C)C(=O)CNC(=O)C2CCCCC2)cc1`, for which the Potency result was “inactive”. The same measure for `CCN(CC)C(=O)c1sc2nc(-c3ccccc3)ccc2c1N`: 5.36 µM (active); for `Cc1cccc(NS(=O)(=O)c2ccc([N+](=O)[O-])cc2)n1`: “inactive”.

`CC1CCc2c(sc3nc4n(c(=O)c23)CCS4)C1` (configuration not stated): the Potency was 21.3 µM (active).

On to `COc1ccc(Nc2cc(=O)oc3ccccc23)cc1`, for which the Potency entry was “inactive”. Next, `CCC(=O)N1c2ccccc2CC1C(=O)N1CCN(c2ccccc2)CC1` (configuration not stated): “inactive”; `COC(=O)c1ccccc1NC(=O)Cn1c(=O)cc(C)c2c(C)nn(-c3cccc(Cl)c3C)c21`: “inactive”; `COc1ccccc1C(=O)OCC(=O)NCCNC(=O)COC(=O)c1ccccc1OC`: “inactive”. Next, `CSCc1ccc(C(=O)Nc2cc(C)cc(C)c2)cc1`: 2.13 µM (active).

`O=c1c(-c2cccc(Cl)c2)c[nH]n1-c1ccccc1`: the Potency is 26.9 µM (active). The same measure for `CCOc1ccc(C(=O)N2CCN(CCc3ccccn3)CC2)cc1`: “inactive”. For `COc1ccc(C(=O)OCC(=O)N2CC(=O)Nc3ccccc32)cc1Br`, the Potency entry was “inactive”. Next, `Cc1cccc(NC(=O)CN2CCN(C(=O)C3CCN(C(=O)/C=C/c4ccccc4)CC3)CC2)c1C`: “inactive”; `Cc1cn(C)c(CC(=O)NCc2ccccc2)c1C(=O)O`: “inactive”. Consider `Cc1nc2c(-c3ccccc3)c(C)[nH]n2c(=O)c1Cl`, for which the Potency result is “inactive”. Next, `CCc1nc2nc(C)cc(Nc3ccc(F)c(Cl)c3)n2n1`: “inactive”; `Nc1c(Cl)cc(S(N)(=O)=O)cc1S(N)(=O)=O`: “inactive”.

As to `COc1ccc(C(=O)NC(=S)Nc2ccc(Cl)cn2)cc1OC`, the Potency entry is “inactive”.

As to `O=c1[nH]c(CN2CCOCC2)nc2cc(Cl)ccc12`, the Potency entry is “inactive”. For `O=C(Nc1ccc(CSc2ccccc2)cc1)c1ccc(CN2CCOCC2)cc1`, the Potency entry was “inactive”. Regarding `COc1ccc(/C=C/C(=O)c2ccc(NS(=O)(=O)c3ccc(C)cc3)cc2)cc1O`, the Potency was 6.01 µM (active). The same measure for `COc1ccc(OC)c(/C=C/C(=O)OCC(=O)Nc2ccc3c(c2)OCCO3)c1`: “inactive”.

Turning to `CCN(CC)c1ccc(/C=N/NC(=O)CNC(=O)c2cccs2)cc1`, the Potency is 23.9 µM (active).

Take `COc1ccc(S(=O)(=O)c2cn(C)c3cc(N4CCCCC4)c(F)cc3c2=O)cc1`: the Potency entry is “inactive”. Take `CCc1ccccc1NC(=O)c1ccc(F)c(S(=O)(=O)NC2CCCCCC2)c1`: the Potency result was “inactive”.

For `COc1ccc(OC)c(/C(C)=N\NC(=O)c2cc3cc(Cl)ccc3n2C)c1`, the Potency result was “inactive”. The same measure for `COc1ccccc1Nc1c2c(nc3ccc(NC(=O)/C=C/c4cc(OC)c(OC)c(OC)c4)cc13)CCCC2`: “inactive”; for `Cc1cc(C)cc(Nc2ncnc3onc(-c4ccc(F)cc4)c23)c1`: “inactive”.

Turning to `Cc1ccc(CCNC(=O)c2ccc3c(c2)N(Cc2cc(C)ccc2C)C(=O)c2ccccc2S3=O)cc1` (configuration not stated), the Potency entry is “inactive”.

For `CCN(C(=O)COc1cccnc1[N+](=O)[O-])C1CCS(=O)(=O)C1` (configuration not stated), the Potency result was “inactive”. For the compound `S=C(Nc1cccc(Br)c1)N1CCn2cccc2C1c1cccnc1` (configuration not stated), the Potency result is “inactive”. The same measure for `COc1cc(-c2nnc(NC(=O)C3=COCCO3)o2)cc(OC)c1OC`: “inactive”; for `Cn1nc(-c2ccccc2)c(-c2nc(-c3ccc(Cl)cc3)no2)c1Cl`: “inactive”.
